Where “and” joins values, the source holds several entries; their conditions need not be identical. Equal values may be shown once. Records with an inconclusive call do not appear. Calls of active or inactive are those of the source. Rule for the calls: active = hit-call score of the fitted dose curve at least 0.9, where 1 is the maximum; inconclusive = response in the unintended direction; inactive = score below 0.9.

Assay [1] concerns the target human Peripheral-type Benzodiazepine Receptor (PBR), TSPO (gene 706) (UniProt P30536). Put plainly: NVS_MP_hPBR: NovaScreen (NVS) Membrane Protein Assay for human Peripheral-type Benzodiazepine Receptor (PBR) (AID 2283331).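 Note: hits reduce radioligand binding relative to DMSO baseline.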 The essentials:
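Cell-free binding to human colonic membrane preparations measured by filter-based scintillation counting after 1 h. Compounds first run at 25 uM in duplicate, then concentration series for actives; signal loss against DMSO baseline.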

For assay [2], the target named is rat Thyrotropin Releasing Hormone Receptor (TRH), Trhr (gene 25570) (UniProt Q01717). Kind of assay: NVS_GPCR_rTRH: NovaScreen (NVS) G Protein-Coupled Receptor Assay for rat Thyrotropin Releasing Hormone Receptor (TRH) (AID 2283329).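 Note: hit means lower bound tracer signal versus DMSO baseline.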 An outline of the steps: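 Test compounds are screened at 25 uM in duplicate against radioligand binding in rat forebrain membranes, with active pairs followed up over a concentration range. Detection uses filter-based radiodetection after a 4 h exposure.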
Chain of rat Thyrotropin Releasing Hormone Receptor (TRH), Trhr (gene 25570) (Q01717 whole entry, looked up): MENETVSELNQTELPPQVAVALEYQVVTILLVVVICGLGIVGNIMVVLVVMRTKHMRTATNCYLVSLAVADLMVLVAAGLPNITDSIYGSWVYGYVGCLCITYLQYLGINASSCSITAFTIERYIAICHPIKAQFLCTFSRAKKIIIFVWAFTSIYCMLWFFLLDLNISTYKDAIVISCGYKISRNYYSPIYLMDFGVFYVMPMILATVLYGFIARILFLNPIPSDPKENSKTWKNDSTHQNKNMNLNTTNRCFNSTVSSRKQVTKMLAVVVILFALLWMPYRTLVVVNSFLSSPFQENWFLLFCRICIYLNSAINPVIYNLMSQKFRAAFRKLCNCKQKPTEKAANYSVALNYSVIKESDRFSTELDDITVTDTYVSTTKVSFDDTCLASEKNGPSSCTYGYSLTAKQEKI

The target of assay [3] is Estrogen receptor (Homo sapiens) (UniProt P03372). Put plainly: OT_ER_ERaERa_1440: Odyssey Thera (OT) 24-hour HEK293T Protein-Complementation Assay for Estrogen Receptor-alpha/-alpha Homodimer (AID 2283349).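 Note: hits raise fluorescence above DMSO for agonists and antagonists alike.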 The essentials:
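HEK293T, stable ERα LBD (aa 310-547) homodimer PCA; 24 h compound exposure; mean fluorescence intensity (nuclear for agonists, nuclear plus cytoplasmic for antagonists) vs vehicle; positive fitting direction, DMSO baseline.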

For assay [4], the target named is rat Peripheral-type Benzodiazepine Receptor (PBR), Tspo (gene 24230) (UniProt P16257). Put plainly: NVS_MP_rPBR: NovaScreen (NVS) Membrane Protein Assay for rat Peripheral-type Benzodiazepine Receptor (PBR) (AID 2283335). The essentials:
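Single-concentration duplicate screening at 25 uM preceded concentration-series retesting of actives. Binding of a specific radioligand to rat kidney membrane PBR was read by filtration radiodetection after 1 h, with plate-wise positive and negative controls.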

Assay [5] has as its target rat Corticotropin Releasing Factor Receptor (CRF), Crhr1 (gene 58959) (UniProt P35353). Kind of assay: NVS_GPCR_rCRF: NovaScreen (NVS) G Protein-Coupled Receptor Assay for rat Corticotropin Releasing Factor Receptor (CRF) (AID 2283300). An outline of the steps:
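Single-concentration (25 uM, duplicate) radioligand binding on rat cortical membrane preparations, counted by scintillation after 2 h. Activity scored as signal loss relative to DMSO negative control.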

The target in assay [6] is rat Glutamate, AMPA Site (AMPA), Gria1 (gene 50592) (UniProt P19490). Kind of assay: NVS_LGIC_rAMPA: NovaScreen (NVS) Ligand-Gated Ion Channel Assay for rat Glutamate, AMPA Site (AMPA) (AID 2283324). The essentials: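 Screening at 25 uM in duplicate preceded concentration series reaching 50 uM for qualifying compounds. Radioligand displacement on rat forebrain membranes, 1 h, filter-based scintillation readout; reduced binding relative to DMSO.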
Chain of rat Glutamate, AMPA Site (AMPA), Gria1 (gene 50592) (P19490 whole entry, looked up): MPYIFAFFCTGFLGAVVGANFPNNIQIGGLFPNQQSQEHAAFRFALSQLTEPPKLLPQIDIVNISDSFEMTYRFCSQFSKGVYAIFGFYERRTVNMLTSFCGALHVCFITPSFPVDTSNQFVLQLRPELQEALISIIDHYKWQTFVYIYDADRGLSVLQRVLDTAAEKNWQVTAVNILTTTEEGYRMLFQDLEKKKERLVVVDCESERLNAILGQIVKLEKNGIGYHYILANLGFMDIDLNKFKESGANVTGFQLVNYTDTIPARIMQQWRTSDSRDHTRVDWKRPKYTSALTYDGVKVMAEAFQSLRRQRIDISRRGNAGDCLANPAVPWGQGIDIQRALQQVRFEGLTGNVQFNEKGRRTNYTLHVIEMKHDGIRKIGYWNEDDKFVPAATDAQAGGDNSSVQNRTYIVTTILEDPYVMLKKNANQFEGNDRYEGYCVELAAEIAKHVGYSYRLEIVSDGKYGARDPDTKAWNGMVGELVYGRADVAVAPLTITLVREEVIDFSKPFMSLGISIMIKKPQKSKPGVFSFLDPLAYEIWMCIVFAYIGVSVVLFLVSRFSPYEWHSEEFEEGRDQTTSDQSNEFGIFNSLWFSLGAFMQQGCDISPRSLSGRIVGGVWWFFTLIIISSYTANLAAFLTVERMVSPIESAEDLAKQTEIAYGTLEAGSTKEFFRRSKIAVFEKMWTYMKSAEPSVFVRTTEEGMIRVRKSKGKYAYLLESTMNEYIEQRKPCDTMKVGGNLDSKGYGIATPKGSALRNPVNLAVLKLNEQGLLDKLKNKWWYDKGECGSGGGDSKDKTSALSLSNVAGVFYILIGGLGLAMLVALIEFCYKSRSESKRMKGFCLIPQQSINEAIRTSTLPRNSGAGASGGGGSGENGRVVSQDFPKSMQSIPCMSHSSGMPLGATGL

For assay [7], the target named is Sodium channel protein type 1 subunit alpha (Rattus norvegicus) (UniProt P04774). Kind of assay: NVS_IC_rNaCh_site2: NovaScreen (NVS) Ion Channel Assay for rat Sodium Channel, Site 2 (NaCh) (AID 2283322).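 Note: hit means loss of radioligand binding signal relative to DMSO so AC50 marks displacement.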 An outline of the steps: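 Initial duplicate single-point testing at 25 uM, followed by concentration-response runs for actives. Binding of radioligand to rat forebrain membranes quantified after 1 h via filter-based radiodetection.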

The target of assay [8] is rat Gamma-Aminobutyric Acid Type A Receptor, Non-Selective (GABAR-NonSelective), Gabra1 (gene 29705) (UniProt P62813). Kind of assay: NVS_LGIC_rGABAR_NonSelective: NovaScreen (NVS) Ligand-Gated Ion Channel Assay for rat Gamma-Aminobutyric Acid Type A Receptor, Non-Selective (GABAR-NonSelective) (AID 2283326). The essentials: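 Compounds were first screened in duplicate at 25 uM, with actives run as singleton concentration series (max 50 uM). Binding of a radioligand to rat whole-brain GABA-A preparation was measured by filtration and scintillation counting after 1 h, DMSO baseline.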
Chain of rat Gamma-Aminobutyric Acid Type A Receptor, Non-Selective (GABAR-NonSelective), Gabra1 (gene 29705) (P62813 whole entry, looked up): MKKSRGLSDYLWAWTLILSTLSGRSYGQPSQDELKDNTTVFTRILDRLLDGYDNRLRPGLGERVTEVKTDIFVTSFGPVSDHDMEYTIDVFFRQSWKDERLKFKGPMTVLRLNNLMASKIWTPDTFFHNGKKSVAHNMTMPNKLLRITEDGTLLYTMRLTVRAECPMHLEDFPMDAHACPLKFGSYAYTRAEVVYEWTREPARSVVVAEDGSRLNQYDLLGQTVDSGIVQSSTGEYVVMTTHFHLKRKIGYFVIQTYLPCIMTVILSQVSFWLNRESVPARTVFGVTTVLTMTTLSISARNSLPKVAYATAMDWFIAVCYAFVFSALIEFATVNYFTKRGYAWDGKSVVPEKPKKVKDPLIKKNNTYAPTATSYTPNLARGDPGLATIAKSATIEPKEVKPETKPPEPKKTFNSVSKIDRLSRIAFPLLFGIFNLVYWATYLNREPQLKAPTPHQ

Assay [9] addresses rat Adrenergic Receptor, Alpha 2 (Adra2), Non-selective Binding, Adra2a (gene 25083) (UniProt P22909). Kind of assay: NVS_GPCR_rAdra2_NonSelective: NovaScreen (NVS) G Protein-Coupled Receptor Assay for rat Adrenergic Receptor, Alpha 2 (Adra2), Non-selective Binding (AID 2283299). An outline of the steps: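 Filter-based scintillation counting of radioligand binding to rat cortical membrane receptors, measured 1.25 hours post-dosing; loss of signal versus DMSO indicates displacement. Initial single-concentration duplicate at 25 uM, then concentration series.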

For assay [10], the target named is human Androgen Receptor (AR), AR (gene 367) (UniProt P10275). Kind of assay: NVS_NR_hAR: NovaScreen (NVS) Nuclear Receptor Binding Assay for human Androgen Receptor (AR) (AID 2283332). An outline of the steps:
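Radioligand competitive binding, scintillation read-out, in cell-free extract from LnCAP, measured 20 h after dosing. Screened first in duplicate at 25 uM, then concentration series for actives; activity fitted against DMSO.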

For assay [11], the target named is bovine Estrogen Receptor (ER), ESR1 (gene 407238) (UniProt P49884). Kind of assay: NVS_NR_bER: NovaScreen (NVS) Nuclear Receptor Binding Assay for bovine Estrogen Receptor (ER) (AID 2283345).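 Note: actives lower the bound radioligand count which means they displace the ER ligand.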 The essentials:
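Bovine uterine membranes; tritiated or iodinated radioligand; competitive displacement; 18 h; scintillation read; DMSO negative control; 25 uM duplicates, then concentration series for actives.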

Assay [12] concerns the target rat Glutamate, NMDA Agonist Site (GluNMDA), Grin1 (gene 24408) (UniProt P35439). Put plainly: NVS_LGIC_rGluNMDA_Agonist: NovaScreen (NVS) Ligand-Gated Ion Channel Assay for rat Glutamate, NMDA Agonist Site (GluNMDA) (AID 2283327). The essentials: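 Radioligand displacement at the agonist site on rat forebrain membrane preparations, read by filter scintillation after 1 h. Chemicals were first run at 25 uM in duplicate; those passing threshold were titrated to a 50 uM maximum.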

The subject of a further assay is NCBI gene 100848466. Kind of assay: NVS_NR_bPR: NovaScreen (NVS) Nuclear Receptor Binding Assay for bovine Progextron Receptor (PR) (AID 2283343).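 Note: actives lower bound radioligand signal below DMSO meaning displacement of the label.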 The essentials: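 Competitive radioligand binding with membranes from bovine uterus, scintillation read-out at 18 h post-dose. Compounds first tested in duplicate at 25 uM, then actives in concentration series; loss-of-signal relative to DMSO.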

Assay [13] concerns the target human Constitutive Androstane Receptor (CAR), NR1I3 (gene 9970) (UniProt Q14994). Put plainly: NVS_NR_hCAR_Antagonist: NovaScreen (NVS) Nuclear Receptor Binding Assay for human Constitutive Androstane Receptor Antagonism (CAR) (AID 2283344). An outline of the steps:
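Single 25 uM duplicate primary screen, with concentration-series follow-up on actives. Cell-free binding format run in antagonist mode, TR-FRET signal taken 1 h post-dose; activity is signal loss relative to DMSO.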

Chain of rat Peripheral-type Benzodiazepine Receptor (PBR), Tspo (gene 24230) (P16257 whole entry, looked up): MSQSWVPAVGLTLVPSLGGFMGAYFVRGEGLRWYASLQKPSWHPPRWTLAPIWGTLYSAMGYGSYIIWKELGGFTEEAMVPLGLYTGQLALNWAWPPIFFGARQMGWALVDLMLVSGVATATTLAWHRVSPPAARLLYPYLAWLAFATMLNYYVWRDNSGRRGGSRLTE
Chain of Estrogen receptor (Homo sapiens) (P03372 whole entry, looked up, the tested form may be a part): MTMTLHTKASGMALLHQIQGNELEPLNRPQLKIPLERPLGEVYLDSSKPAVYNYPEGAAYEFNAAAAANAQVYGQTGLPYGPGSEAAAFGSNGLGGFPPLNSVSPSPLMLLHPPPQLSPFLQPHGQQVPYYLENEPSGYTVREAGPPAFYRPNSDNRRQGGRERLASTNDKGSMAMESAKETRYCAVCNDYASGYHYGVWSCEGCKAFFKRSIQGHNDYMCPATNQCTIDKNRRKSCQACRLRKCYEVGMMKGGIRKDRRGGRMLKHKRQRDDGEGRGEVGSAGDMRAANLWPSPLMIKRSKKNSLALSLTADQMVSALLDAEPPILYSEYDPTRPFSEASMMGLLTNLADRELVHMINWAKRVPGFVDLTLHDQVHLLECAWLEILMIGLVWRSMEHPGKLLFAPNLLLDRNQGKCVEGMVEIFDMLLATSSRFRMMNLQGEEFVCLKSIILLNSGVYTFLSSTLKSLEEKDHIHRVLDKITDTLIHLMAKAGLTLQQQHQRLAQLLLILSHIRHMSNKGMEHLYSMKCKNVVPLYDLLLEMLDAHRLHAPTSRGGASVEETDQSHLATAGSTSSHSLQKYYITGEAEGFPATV
Chain of human Peripheral-type Benzodiazepine Receptor (PBR), TSPO (gene 706) (P30536 whole entry, looked up): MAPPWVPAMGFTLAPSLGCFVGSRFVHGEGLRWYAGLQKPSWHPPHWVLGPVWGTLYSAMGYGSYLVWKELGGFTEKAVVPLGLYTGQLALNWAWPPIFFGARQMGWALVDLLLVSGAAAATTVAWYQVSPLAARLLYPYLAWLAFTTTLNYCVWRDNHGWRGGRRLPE
Chain of bovine Estrogen Receptor (ER), ESR1 (gene 407238) (P49884 whole entry, looked up): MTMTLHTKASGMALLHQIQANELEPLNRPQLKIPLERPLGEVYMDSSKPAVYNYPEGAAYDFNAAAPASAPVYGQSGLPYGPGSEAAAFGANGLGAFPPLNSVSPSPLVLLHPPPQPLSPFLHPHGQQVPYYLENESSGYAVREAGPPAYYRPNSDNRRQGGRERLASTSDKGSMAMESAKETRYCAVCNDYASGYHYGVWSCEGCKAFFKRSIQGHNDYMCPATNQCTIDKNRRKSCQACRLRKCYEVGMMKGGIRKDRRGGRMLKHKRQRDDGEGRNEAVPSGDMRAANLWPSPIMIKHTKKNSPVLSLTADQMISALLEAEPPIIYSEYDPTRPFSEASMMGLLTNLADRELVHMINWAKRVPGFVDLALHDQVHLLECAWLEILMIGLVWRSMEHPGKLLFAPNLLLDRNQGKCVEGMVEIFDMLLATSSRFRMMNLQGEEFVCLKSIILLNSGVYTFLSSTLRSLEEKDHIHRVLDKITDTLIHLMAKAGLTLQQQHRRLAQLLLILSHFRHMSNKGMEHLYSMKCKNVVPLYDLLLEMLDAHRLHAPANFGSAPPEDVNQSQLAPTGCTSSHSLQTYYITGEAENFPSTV
Chain of rat Corticotropin Releasing Factor Receptor (CRF), Crhr1 (gene 58959) (P35353 whole entry, looked up): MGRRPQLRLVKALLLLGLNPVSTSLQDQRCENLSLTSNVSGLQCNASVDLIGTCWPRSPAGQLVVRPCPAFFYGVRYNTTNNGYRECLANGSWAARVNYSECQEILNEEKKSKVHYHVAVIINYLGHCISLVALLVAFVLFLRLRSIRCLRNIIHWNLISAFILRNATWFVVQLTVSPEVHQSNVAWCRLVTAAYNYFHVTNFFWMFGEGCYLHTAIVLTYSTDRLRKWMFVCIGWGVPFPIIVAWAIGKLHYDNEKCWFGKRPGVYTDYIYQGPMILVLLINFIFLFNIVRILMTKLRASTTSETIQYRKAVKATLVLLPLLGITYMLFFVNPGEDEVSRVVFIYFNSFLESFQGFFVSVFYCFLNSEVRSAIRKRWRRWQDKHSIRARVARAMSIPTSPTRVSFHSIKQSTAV
Chain of human Constitutive Androstane Receptor (CAR), NR1I3 (gene 9970) (Q14994 whole entry, looked up): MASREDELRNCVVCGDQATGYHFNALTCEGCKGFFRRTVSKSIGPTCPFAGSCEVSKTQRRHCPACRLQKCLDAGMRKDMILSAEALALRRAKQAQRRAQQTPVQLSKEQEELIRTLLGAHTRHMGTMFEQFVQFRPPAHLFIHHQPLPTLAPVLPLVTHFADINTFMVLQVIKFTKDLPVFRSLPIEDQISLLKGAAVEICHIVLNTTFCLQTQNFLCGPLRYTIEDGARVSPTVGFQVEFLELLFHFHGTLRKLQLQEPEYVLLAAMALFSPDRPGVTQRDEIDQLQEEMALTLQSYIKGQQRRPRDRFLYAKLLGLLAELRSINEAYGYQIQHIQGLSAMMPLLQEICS
Chain of human Androgen Receptor (AR), AR (gene 367) (P10275 whole entry, looked up): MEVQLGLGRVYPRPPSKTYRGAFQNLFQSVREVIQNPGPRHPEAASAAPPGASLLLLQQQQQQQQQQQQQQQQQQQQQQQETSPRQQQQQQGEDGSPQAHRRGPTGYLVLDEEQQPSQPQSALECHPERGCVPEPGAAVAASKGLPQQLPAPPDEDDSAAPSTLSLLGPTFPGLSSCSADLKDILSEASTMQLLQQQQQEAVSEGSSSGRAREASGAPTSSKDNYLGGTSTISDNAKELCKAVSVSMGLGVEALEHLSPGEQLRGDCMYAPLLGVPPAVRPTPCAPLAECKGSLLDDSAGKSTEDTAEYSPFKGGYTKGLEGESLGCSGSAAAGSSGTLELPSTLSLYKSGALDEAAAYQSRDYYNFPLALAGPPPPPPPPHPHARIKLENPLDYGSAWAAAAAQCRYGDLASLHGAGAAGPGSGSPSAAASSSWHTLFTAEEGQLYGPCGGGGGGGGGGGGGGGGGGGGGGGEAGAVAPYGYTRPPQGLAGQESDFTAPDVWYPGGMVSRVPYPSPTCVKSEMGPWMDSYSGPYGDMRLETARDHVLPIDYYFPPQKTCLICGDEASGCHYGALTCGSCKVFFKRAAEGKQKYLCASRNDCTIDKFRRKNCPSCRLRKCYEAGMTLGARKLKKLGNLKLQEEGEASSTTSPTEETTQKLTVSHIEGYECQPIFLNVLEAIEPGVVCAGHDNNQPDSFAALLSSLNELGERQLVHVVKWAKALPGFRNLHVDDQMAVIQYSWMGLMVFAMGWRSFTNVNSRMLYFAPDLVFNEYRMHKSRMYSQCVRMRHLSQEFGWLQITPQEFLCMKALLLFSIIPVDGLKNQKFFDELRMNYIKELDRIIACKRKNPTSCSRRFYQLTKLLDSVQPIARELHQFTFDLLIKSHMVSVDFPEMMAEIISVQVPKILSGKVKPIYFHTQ

By AC50 is commonly meant the concentration giving half of the maximal activity seen. Turning to `COC(=O)Nc1cccc(OC(=O)Nc2cccc(C)c2)c1`, the AC50 in [1] is 323 nM (active).
In the case of `O=c1nc(O)n(Cl)c(=O)n1Cl`, the molecule was classed as inactive in [2].
Turning to `CC(=Cc1ccccc1)[N+](=O)[O-]`, the outcome in assay [2] and in assay [3] was inactive.
For the molecule `CCOC(=O)C(SP(=S)(OC)OC)c1ccccc1` (stereo not drawn), the AC50 in assay [1] is 13400 nM (active); in assay [4] it was 7.41 µM (active).
As to `CN(C)C(=S)S`, the call in [5] and in assay [6] was inactive.
On to `O=C(CBr)c1ccc(O)cc1`, for which, in [2], the outcome was inactive.
For `CC(C)(COCC1CO1)COCC1CO1` (stereo not drawn), the AC50 in assay [7] was 2.05 µM (active). For the same molecule, the result in assay [4] was inactive.
For the molecule `Oc1cc(Cl)c(Cl)cc1Cl`, the result in assay [8] was inactive.
As for `[Cl][Sn]([c]1ccccc1)([c]1ccccc1)[c]1ccccc1`, the AC50 in assay [9] is 9.5 µM (active); in assay [10], 0.746 µM (active).
Take `CC(O)(CS(=O)(=O)c1ccc(F)cc1)C(=O)Nc1ccc(C#N)c(C(F)(F)F)c1` (stereo not drawn): the result in assay [2], in assay [11] and in assay [3] was inactive.
Regarding `COCC(=O)N(c1c(C)cccc1C)[C@H](C)C(=O)OC`, in assay [1], the outcome was inactive.
Turning to `CCC[CH2][Sn]([Cl])([Cl])[CH2]CCC`, the molecule was classed as inactive in assay [2] and in assay [3].
With `CN(N=O)C(N)=O`, in [2], the call was inactive.
Turning to `N#CCC#N`, the result in [2] and in assay [3] was inactive.
In the case of `O=C(CCl)Nc1ccccc1`, the call in [2], in [11] and in assay [3] was inactive.
Consider `Cc1ccccc1OP(=O)(Oc1ccccc1C)Oc1ccccc1C`, for which the AC50 was 800 nM (active) in assay [1] and 17.1 µM (active) in [4].
On to `CCOP(=S)(OCC)O/N=C(\C#N)c1ccccc1`, for which the outcome in assay [1] was inactive. Moreover, the AC50 in assay [4] is 16.2 µM (active).
For `CCCCCCCCCCCCc1cccc(S(=O)(=O)O)c1`, the result in assay [12] was inactive. Also, the AC50 in [4] was 12.4 µM (active); in the assay with NCBI gene 100848466, 19.5 µM (active); in assay [13], 17.9 µM (active).
For the molecule `CC(C)N(C(=O)CCl)c1ccccc1`, the outcome in assay [2] and in [3] was inactive. Moreover, the concentration at half-maximal activity (AC50) is 7.59 µM (active) and 7.28 µM (active) in assay [1]; 3.16 µM (active) and 407 nM (active) in assay [4].

The record behind these values is PubChem BioAssay (EPA / NIEHS).
